From PubChem
Lamin A splicing: LMNA splicing modulation; HeLa LMNA splicing GFP/RFP minigene ratio, 48 h; Potency, µM (titrated, usually from 46.1 µM), without a hit: at the highest dose ratio change, negative = inhibition, usual class: inhibitors; hit rate 0.01% among 200,000; AID 1487; active = well fitted inhibition curve with a large enough effect in the signal ratio, with a control signal flat, not every such curve was filed as active; inconclusive = small, poorly fitted or top-dose-only effect, or effect the other way, or a change in a side signal; the % refers to the signal ratio; also: potency is read from the fitted curve at half-maximal effect; % is scaled to controls: 0 for no effect and ±100 for the full control effect
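S3 HeLa stable clones carrying a lamin A-EGFP splicing minigene plus DsRed2 were seeded at 600 cells/well in Opti-MEM with 2% FBS, pin-dosed and incubated 48 h at 37°C. Acumen cytometry (488 nm) gave the GFP/RFP total-intensity ratio.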
MBNL1 CUG block: MBNL1-poly(CUG) RNA binding inhibition | hit rate 0.036% among 280,000 | Q9NR56 | TR-FRET MBNL1-His/biotin-(CUG)12 binding, 665/545 ratio | Potency, µM (doses to about 57.5 µM), for the others: at the top dose activity change, negative = inhibition, hits mostly inhibitors; active = well fitted inhibition curve with a large enough effect in the signal ratio, with a control signal flat, not every such curve was filed as active; inconclusive = small, poorly fitted or top-dose-only effect, or effect the other way, or a change in a side signal; inactive = no such curve, though single readings can be large or run the other way; the % refers to the signal ratio; also: potency is read from the fitted curve at half-maximal effect; % is scaled to controls: 0 for no effect and ±100 for the full control effect
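MBNL1-His + Biotin-(CUG)12, cpd titration 92 nM–58 uM; Tb anti-His Ab 0.055 ng/ul, SA-XL665 5 nM (final); 60 min RT; ratiometric 665/545 nm, Ex 340 nm; normalized to buffer and full-complex controls.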
CBFb-RUNX1 inh: CBF-beta/RUNX1 interaction disruption; Q01196+Q13951; AlphaScreen CBFb-His/RUNX1-biotin binding, biochemical; Potency, µM (titrated, usually from 59.8 µM), for inactives: top-dose activity, negative = inhibition, actives largely listed as inhibitors; 230,000 tested, under 10 active; also: % of control where 0% means no effect
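Room-temperature protein-protein interaction test with 30 nM each of His-tagged CBF-beta and biotinylated RUNX1, 15 min with compound, then 90 min with nickel plus streptavidin beads. Signal read in AlphaScreen mode.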
MBNL1-CUG FRET: blocks human MBNL1 binding to CUG repeat RNA, TR-FRET validation. Potency, µM (series often up to 57.6 µM), without a hit: at the highest dose activity change, negative = inhibition, hits mostly inhibitors. TR-FRET MBNL1-His / biotin-(CUG)12 binding, 60 min. hit rate 50% among 140. shares compounds with MBNL1 CUG block
MBNL1-CUG Alpha: MBNL1-CUG RNA binding inhibition, AlphaScreen validation; shares compounds with MBNL1 CUG block; hit rate 30% among 140; Potency, µM (doses to about 57.7 µM), without a hit: at the top dose activity, negative = inhibition, actives largely listed as inhibitors; AlphaScreen MBNL1-His / biotin-(CUG)12 binding; AID 493205
Menin-MLL HTRF: MBNL1-CUG RNA binding inhibitor counterscreen activity. Potency, µM (doses to about 57.6 µM), without a hit: at the top dose activity, negative = inhibition, actives largely listed as inhibitors. shares compounds with MBNL1 CUG block. hit rate 20% among 120. His-Menin/biotin-MLL peptide TR-FRET counterscreen
Active calls of the source: *; [ ] = another dose, or the depositor's remark. Only some compounds are listed: those with a hit (about 0.039% of all), similar ones and a draw of the others. Unless noted, calls follow the shape of the dose curve; as a rule, active = well fitted curve in the direction sought with a large enough effect; inconclusive = small, poorly fitted or top-dose-only effect, or another doubt; inactive = no such curve, though single readings can be large; an effect the other way counts as inactive or inconclusive.

`Cc1cccc(NC(=O)Cn2c(SCC(=O)NCc3ccccc3)nc3ccccc32)c1C` gave Lamin A splicing 13%[46 µM].
OC(COc1ccccc1CNCc1cccnc1)CN1CCc2ccccc2C1 (stereo not drawn) was read as Lamin A splicing inconclusive, MBNL1 CUG block 13µM*, CBFb-RUNX1 inh 12%, MBNL1-CUG FRET 16µM*, MBNL1-CUG Alpha inconclusive and Menin-MLL HTRF inconclusive.
`O=C1N(c2ccc(Cl)c(Cl)c2)CN(Cc2ccccc2)CN1n1cnnc1` gave Lamin A splicing 10%, MBNL1 CUG block 13µM*, CBFb-RUNX1 inh 2%, MBNL1-CUG FRET 16µM*, MBNL1-CUG Alpha -4% and Menin-MLL HTRF inconclusive.
Screening CCOC(=O)C1(CCOc2ccccc2)CCN(Cc2ccc(-n3cccn3)cc2)CC1 returned MBNL1 CUG block 11µM*, CBFb-RUNX1 inh -3%, MBNL1-CUG FRET 6.5µM*, MBNL1-CUG Alpha inconclusive and Menin-MLL HTRF -46%.
Cc1ccc(C(=O)OCC(=O)N(C)C2CCS(=O)(=O)C2)cc1[N+](=O)[O-] (stereo not drawn) was read as Lamin A splicing -9%[46 µM], MBNL1 CUG block inconclusive and CBFb-RUNX1 inh 4%.
For Cc1ccc(CSc2nnc3[nH]c(=O)cc(-c4ccccc4)n23)cc1 the results were Lamin A splicing 5%[46 µM].
Cc1ccccc1NC(=O)Cn1nc(-c2ccccc2)nc(Cc2ccccc2)c1=O was read as Lamin A splicing 16%[46 µM].
For O=C(O)c1ccc(-c2ccc3cc(C45CC6CC(CC(C6)C4)C5)c(O)cc3c2)cc1 the results were CBFb-RUNX1 inh -21%.
For COc1ccc(NC(=O)Nn2cnnc2)cc1OC the results were MBNL1 CUG block 40µM*, MBNL1-CUG FRET 26µM*, MBNL1-CUG Alpha -3% and Menin-MLL HTRF inconclusive.
`CC1(C)CCc2c([nH]c3ccccc3c2=O)O1` gave Lamin A splicing 15%[46 µM], MBNL1 CUG block -11% and CBFb-RUNX1 inh 17%.
For COCCNC(=O)C(c1cccs1)N(C(=O)Cn1nnc2ccccc21)c1cccc(C)c1 (stereo not drawn) the results were Lamin A splicing 9%, MBNL1 CUG block 1% and CBFb-RUNX1 inh 4%.
Cc1ccc(CNC(=O)c2cnc(N(C)C)nc2)cc1 was read as Lamin A splicing -5%[46 µM].
For O=C(NC1(O)C(=O)c2ccccc2C1=O)c1c(Cl)cccc1Cl the results were MBNL1 CUG block inconclusive and CBFb-RUNX1 inh 1%.
